Measurements published in PubChem BioAssay AID602141 (Sanford-Burnham Center for Chemical Genomics, 2011).
The whole screen tested about 360,000 compounds, of which about 1,300 (0.36%) were called active.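 How the source made its calls: active means corrected activity change at or below -50% at 5 µM; inactive means the rest.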 The entries come from a sample that favours actives as a whole.

Assay: KKLEB cell viability reduction – uHTS, fluorescence assay plates, cytotoxicity control for CF NF-kB inhibitor project, primary screen (AID 602141)
Details: KKLEB CF airway cells viability, ATPlite luminescence, overnight; at 5 µM; stronger effect = lower value; cells stimulated with P. aeruginosa culture filtrate

Row | Structure (SMILES) | activity change (cytotoxicity)
1 | CCc1nc2ccc(C(=O)N3CCC(O)(Cc4ccccc4)CC3)cn2c1N(C)C(=O)Cc1ccccc1 | -15.5% (inactive)
2 | O=C(NCc1ccncc1)c1ccc(NS(=O)(=O)c2cccc([N+](=O)[O-])c2)cc1 | -3% (inactive)
3 | Cc1cccc(CS(=O)(=O)c2ncc(Cl)c(C(=O)Nc3ccc(F)cc3)n2)c1 | -15.9% (inactive)
4 | COC(=O)c1cc(NC(=O)c2nn(C)c(=O)c3ccccc23)cc(C(=O)OC)c1 | -11.1% (inactive)
5 | Nc1ncnc2c1ncn2[C@@H]1O[C@H](C(=O)NS(=O)(=O)c2c(Cl)nc3sccn23)[C@@H](O)[C@H]1O | -8.7% (inactive)
6 | O=C(Nc1cccc2ccccc12)c1onc2c1CCCC2 | 5.7% (inactive)
7 | COc1ccccc1NC(=O)CSc1nnc(CNC(=O)c2ccccc2F)o1 | -0.3% (inactive)
8 | CCCCn1c(N)c(N(CC(C)C)C(=O)CN(C)S(=O)(=O)c2ccc(F)cc2)c(=O)[nH]c1=O | 1.7% (inactive)
9 | C=CCn1c(C2CC(=O)N(c3ccc(C)cc3)C2)nc2ccccc21 (stereo not given) | 1.2% (inactive)
10 | COc1ccc(CN(C(=O)c2cccs2)c2nccs2)cc1OC | 5.6% (inactive)
11 | CC(=O)c1ccc(-c2cnc3c(NC=O)cc(-c4cccc(NS(C)(=O)=O)c4)cn23)cc1 | -51.7% (active)
12 | S=c1[nH]cc(-c2ccc(Cl)cc2)n1-c1ccccc1 | 6.2% (inactive)
13 | Cn1c(SCC(=O)Nc2ccc(Br)cc2F)nnc1-c1ccco1 | -9.6% (inactive)
14 | COc1ccc(NS(=O)(=O)c2ccc(N3CCOCC3)c(NC(=O)/C=C/C(=O)O)c2)cc1 | 17.8% (inactive)
15 | N#CCCN(C(=O)Nc1ccc(Cl)c(Cl)c1)C1CCCCC1 | 11.3% (inactive)
16 | CCOc1ccc(S(=O)(=O)NCc2ccc3c(c2)OCO3)cc1C | -0.2% (inactive)
17 | COc1ccc(S(=O)(=O)NC(CC(=O)NCc2ccccc2OC)c2ccco2)cc1 (stereo not given) | 5% (inactive)
18 | O=C(NCCN1C(=O)S/C(=C\c2cccnc2)C1=O)c1ccc(S(=O)(=O)N2CCCC2)cc1 | -6.2% (inactive)
19 | COc1cc(SC)ccc1C(=O)Nc1nc(C)cs1 | -88.8% (active)
20 | O=C(C=CC(=O)Nc1ccc(F)cc1F)Nc1ccc(F)cc1F | -11% (inactive)
21 | O=C(N/N=C/c1ccccn1)c1cccc(NC(=O)c2ccc(Cl)cc2)c1 | -1.1% (inactive)
22 | CN(Cc1ccccc1)S(=O)(=O)c1nnc(NC(=O)c2ccccc2F)s1 | -8.6% (inactive)
23 | Cc1ccccc1OCC(=O)Nc1nc(C)c(C(=O)N(C)C)s1 | 2.2% (inactive)
24 | O=C(Nc1ccccc1Cl)c1ccccc1S(=O)(=O)c1ccccc1[N+](=O)[O-] | 4.2% (inactive)
25 | CCCn1nnc2sc3c(c2c1=O)CCC(C)C3 (stereo not given) | -55.8% (active)
26 | COc1ccc(C(=O)Nc2ccccc2C(=O)N/N=C/c2ccc(O)c(OC)c2)cc1 | -87.3% (active)
27 | COC(=O)c1ccccc1NC(=O)c1cncc(Br)c1 | 16% (inactive)

Row | Structure (SMILES) | activity change (cytotoxicity)
28 | O=C(NCc1cccnc1)c1nc(-c2cccs2)no1 | -11.3% (inactive)
29 | CS/C(=C\[N+](=O)[O-])Nc1ccc(C)cc1 | -4.4% (inactive)
30 | O=C(O)c1cccnc1Sc1ncnc2sc3c(c12)CCC3 | 15.9% (inactive)
31 | O=C(Nc1nc(-c2ccncc2)cs1)C1COc2ccccc2O1 (stereo not given) | -70.7% (active)
32 | O=C(CSc1nnc(N2CCOCC2)n1-c1cccc(F)c1)N1CCN(c2ccccn2)CC1 | -2.4% (inactive)
33 | COc1ccc(C2=NO[C@@H]3C(=O)N(Cc4ccccc4)C(=O)[C@H]23)cc1OC | -0.3% (inactive)
34 | COc1ccc(CNc2c(CO)cnc3c2cnn3C)cc1 | -62.1% (active)
35 | COC(=O)c1sc(NC(=O)c2ccc(OC)cc2OC)nc1C | -66.8% (active)
36 | Cc1csc(NC(=O)CSc2nc(=O)cc(N)n2-c2ccc(F)cc2)n1 | -0.9% (inactive)
37 | CS(=O)(=O)N(CC(=O)N/N=C/c1ccccn1)c1ccc(Oc2ccccc2)cc1 | 1.8% (inactive)
38 | O=S(=O)(c1ccccc1)c1nc(Cc2ccccc2)oc1N1CCOCC1 | -0.9% (inactive)
39 | CC(=O)Nc1ccc(NC(=O)CC2CCCC2)cc1 | 6.6% (inactive)
40 | CCOc1ccccc1NS(=O)(=O)c1cc2c3c(c1)C(C)C(=O)N3CCC2 (stereo not given) | 7.2% (inactive)
41 | COc1ccc(CC(=O)Nc2ccc(-c3nnc(-c4ccc(C)cc4)o3)cc2)cc1 | -56.3% (active)
42 | O=C(O)CSCC(=O)Nc1ccc(C(F)(F)F)cc1 | -4% (inactive)
43 | Nc1c(-c2cccc(Cl)c2)cnn1-c1cccc([N+](=O)[O-])c1 | 4.3% (inactive)
44 | CN(C)c1ccc(C(=S)N2CCN(C(=S)Nc3ccc(Cl)cc3)CC2)cc1 | 5.1% (inactive)
45 | COc1ccc(NC(=O)C2Cc3c(-c4ccc5c(c4)OCO5)ccnc3O2)cn1 (stereo not given) | -19.2% (inactive)
46 | O=C(/C(=N\O)n1cncn1)c1ccc(Br)cc1Br | -5.9% (inactive)
47 | CC(C[N+](C)(C)C)OC(N)=O (stereo not given) | -65.7% (active)
48 | O=C(Nc1nnc(-c2ccc(F)cc2)s1)c1c(F)cccc1Cl | 7.4% (inactive)
49 | Cc1ccc(CC(=O)Nc2ccc(OC(F)F)c(Cl)c2)cc1C | 5.1% (inactive)
50 | S=C(NN=Cc1ccccn1)Nc1ccccn1 | -63.5% (active)
51 | O=C(Cc1ccc(Cl)c(Cl)c1)Nc1ccc(SC(F)F)cc1 | -64.7% (active)
52 | O=C(CCl)Nc1ccc(Sc2ccc(NC(=O)CCl)cc2)cc1 | -68.5% (active)
53 | COc1ccc(NC(=O)Cn2c(-c3ccc(OC)cc3)cn(-c3ccc(C)cc3)c2=O)cc1 | 12.5% (inactive)
54 | N#CC(=C1SC=CS1)c1nc(-c2ccccc2)cs1 | 9.6% (inactive)

Row | Structure (SMILES) | activity change (cytotoxicity)
55 | CCN(CC)CCn1c(/N=C/c2cc(Br)ccc2O)nc2ccccc21 | 2.8% (inactive)
56 | CCOc1ccc(NC(=O)CN(C)C(=O)Cn2c(=O)cnc3ccccc32)cc1OCC | 3.8% (inactive)
57 | CCOC(=O)C1CCCN(C(=O)C2CCN(c3nnc(-n4cccc4)s3)CC2)C1 (stereo not given) | -8.3% (inactive)
58 | Cc1cccc(NC(=S)N2CCC(O)CC2)c1C | -5.6% (inactive)
59 | CCCCC(c1nnnn1CS(=O)(=O)c1ccc(C)cc1)N1CCC(C(N)=O)CC1 (stereo not given) | -15% (inactive)
60 | O=C(Nc1ccccc1Cl)/C(Cl)=C(\Cl)S(=O)c1ccccc1 (stereo not given) | -100% (active)
61 | O=C(Nc1ccncc1)c1c(F)cccc1F | -51.3% (active)
62 | NC(c1csc(NC(=O)Nc2cccc(C(F)(F)F)c2)n1)C1CCCCC1 (stereo not given) | -57.8% (active)
63 | Cc1ccc(S(=O)(=O)N(C)C)cc1NC(=O)CN1c2cccc3cccc(c23)S1(=O)=O | -28.1% (inactive)
64 | O=C(CCN1C(=O)[C@@H]2Cc3ccccc3CN2C1=O)NCc1ccccc1 | -2.4% (inactive)
65 | O=C1/C(=C\c2ccc([N+](=O)[O-])cc2)CS(=O)(=O)C/C1=C/c1ccc([N+](=O)[O-])cc1 | -101% (active)
66 | C=CCNC(=S)NNC(=O)COc1c(Cl)cc(Cl)cc1Cl | -16.4% (inactive)
67 | COc1ccc(C2SCCN2S(=O)(=O)c2ccccc2)cc1OC (stereo not given) | -14.9% (inactive)
68 | O=C(/C(=C/c1cccc(Cl)c1)c1nc2ccccc2[nH]1)c1ccccc1 | -62.2% (active)
69 | Cc1ccc(S(=O)(=O)N2CCCCC2)cc1NC(=O)CCNC(=O)c1ccccc1Cl | 1.6% (inactive)
70 | C[C@H]1CN([C@@H](C)CO)C(=O)CCCn2cc(nn2)CO[C@@H]1CN(C)S(=O)(=O)c1cccc(C#N)c1 | 4.9% (inactive)
71 | COc1ccc(CNc2nnnn2C)cc1 | 6.7% (inactive)
72 | COc1ccccc1NC(=O)C1CCN(C(=O)c2ccc(C(C)(C)C)cc2)CC1 | 3.1% (inactive)
73 | O=C(COC(=O)c1cccc(Br)c1)Nc1cccc2c1C(=O)c1ccccc1C2=O | -17.2% (inactive)
74 | O=C(Nc1cccc(Cl)c1)Nc1ccccc1NS(=O)(=O)c1cccs1 | 13.5% (inactive)
75 | Cc1cc(C)cc(-c2nnc(SCC(=O)NC3CC3)o2)c1 | 8.4% (inactive)
76 | COc1ccc(S(=O)(=O)n2cnc3ccccc32)c(C)c1 | 0.5% (inactive)
77 | COC(=O)c1sc(-c2ccc(C(C)(C)C)cc2)cc1NC(=O)/C=C/C(=O)O | -51.8% (active)
78 | O=C(Nc1cccc2ccccc12)NC1CC1 | 1% (inactive)
79 | CCNC(=O)C1(C)CCCN(C(=O)c2ccc3ccccc3n2)C1 (stereo not given) | -5.1% (inactive)
80 | CN(CC(=O)Nc1ccc(S(=O)(=O)N2CCCC2)cc1)Cc1ccc(Cl)c(Cl)c1 | -2.3% (inactive)
